# Results taken from ChEMBL document CHEMBL1961873, “Compounds: GSK PKIS; Assays: Nanosyn kinase panel” (2012).
# Key:
# [1] = biological target: Serine/threonine-protein kinase PAK 6 (Homo sapiens) (UniProt Q9NQU5); settings: at 1 µM;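 further: values are mean percent inhibition of PAK6 kinase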
# [2] = system: Tyrosine-protein kinase ABL1 (Homo sapiens), P00519 [E255K]; settings: at 0.1 µM
# [3] = system: Tyrosine-protein kinase ABL1 (Homo sapiens), P00519 [E255K]; settings: at 1 µM
# [4] = system: Tyrosine-protein kinase ABL1 (Homo sapiens), P00519 [H396P]; settings: at 0.1 µM
# [5] = system: Tyrosine-protein kinase ABL1 (Homo sapiens), P00519 [H396P]; settings: at 1 µM
# [6] = system: Tyrosine-protein kinase ABL1 (Homo sapiens), P00519 [M351T]; settings: at 0.1 µM
# [7] = system: Tyrosine-protein kinase ABL1 (Homo sapiens), P00519 [M351T]; settings: at 1 µM
# [8] = system: Tyrosine-protein kinase ABL1 (Homo sapiens), P00519 [Q252H]; settings: at 0.1 µM
# [9] = system: Tyrosine-protein kinase ABL1 (Homo sapiens), P00519 [Q252H]; settings: at 1 µM
# [10] = system: Tyrosine-protein kinase ABL1 (Homo sapiens), P00519 [T315I]; settings: at 0.1 µM
# [11] = system: Tyrosine-protein kinase ABL1 (Homo sapiens), P00519 [T315I]; settings: at 1 µM
# [12] = system: Tyrosine-protein kinase ABL1 (Homo sapiens), P00519 [Y253F]; settings: at 0.1 µM
# [13] = system: Tyrosine-protein kinase ABL1 (Homo sapiens), P00519 [Y253F]; settings: at 1 µM
# [14] = biological target: Tyrosine-protein kinase ABL1 (Homo sapiens) (UniProt P00519); settings: at 0.1 µM
# [15] = biological target: Tyrosine-protein kinase ABL1 (Homo sapiens) (UniProt P00519); settings: at 1 µM
# [16] = biological target: ALK tyrosine kinase receptor (Homo sapiens) (UniProt Q9UM73); settings: at 0.1 µM
# Sequence of ALK tyrosine kinase receptor (Homo sapiens) (Q9UM73 19-1620 limits assumed): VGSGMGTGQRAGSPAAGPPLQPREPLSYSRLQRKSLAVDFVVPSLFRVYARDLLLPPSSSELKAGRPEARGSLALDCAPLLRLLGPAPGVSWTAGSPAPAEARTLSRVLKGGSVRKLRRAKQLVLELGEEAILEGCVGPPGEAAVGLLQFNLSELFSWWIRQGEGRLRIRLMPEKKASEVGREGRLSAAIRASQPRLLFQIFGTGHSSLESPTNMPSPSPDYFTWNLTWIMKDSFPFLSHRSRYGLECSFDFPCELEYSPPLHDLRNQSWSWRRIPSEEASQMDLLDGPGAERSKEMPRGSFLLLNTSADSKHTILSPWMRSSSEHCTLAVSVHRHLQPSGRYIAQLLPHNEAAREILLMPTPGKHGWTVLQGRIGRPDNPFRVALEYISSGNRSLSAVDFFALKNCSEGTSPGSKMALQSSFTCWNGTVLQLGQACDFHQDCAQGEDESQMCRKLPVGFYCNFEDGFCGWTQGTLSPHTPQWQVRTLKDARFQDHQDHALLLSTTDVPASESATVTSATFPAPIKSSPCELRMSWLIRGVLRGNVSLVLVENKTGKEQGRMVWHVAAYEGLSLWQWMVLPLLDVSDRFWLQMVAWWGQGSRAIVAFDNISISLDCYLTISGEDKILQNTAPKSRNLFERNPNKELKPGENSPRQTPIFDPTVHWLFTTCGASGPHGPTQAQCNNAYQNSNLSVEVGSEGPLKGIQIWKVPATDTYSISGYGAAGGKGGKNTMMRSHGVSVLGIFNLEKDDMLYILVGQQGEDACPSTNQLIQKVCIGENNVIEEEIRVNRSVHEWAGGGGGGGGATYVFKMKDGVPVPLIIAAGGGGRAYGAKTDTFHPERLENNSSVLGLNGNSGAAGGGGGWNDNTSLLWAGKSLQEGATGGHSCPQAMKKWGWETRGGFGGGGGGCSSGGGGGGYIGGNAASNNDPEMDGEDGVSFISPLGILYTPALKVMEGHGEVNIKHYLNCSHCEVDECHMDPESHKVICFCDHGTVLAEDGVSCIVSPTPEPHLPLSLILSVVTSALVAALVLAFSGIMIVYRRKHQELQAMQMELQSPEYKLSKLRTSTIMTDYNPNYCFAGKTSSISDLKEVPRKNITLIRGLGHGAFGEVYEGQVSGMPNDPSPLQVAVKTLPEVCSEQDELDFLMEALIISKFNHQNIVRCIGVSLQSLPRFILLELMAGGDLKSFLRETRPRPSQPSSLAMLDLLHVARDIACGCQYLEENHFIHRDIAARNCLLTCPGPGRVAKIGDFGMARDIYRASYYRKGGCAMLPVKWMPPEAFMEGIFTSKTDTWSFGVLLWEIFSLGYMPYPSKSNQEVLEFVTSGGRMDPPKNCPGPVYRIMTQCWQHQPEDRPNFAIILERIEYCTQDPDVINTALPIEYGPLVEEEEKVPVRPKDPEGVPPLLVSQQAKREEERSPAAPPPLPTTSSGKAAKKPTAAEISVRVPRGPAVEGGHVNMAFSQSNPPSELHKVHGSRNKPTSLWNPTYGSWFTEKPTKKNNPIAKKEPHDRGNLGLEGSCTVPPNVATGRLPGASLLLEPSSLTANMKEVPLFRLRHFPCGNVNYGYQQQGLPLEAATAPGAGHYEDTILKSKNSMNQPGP
# [17] = biological target: ALK tyrosine kinase receptor (Homo sapiens) (UniProt Q9UM73); settings: at 1 µM
# [18] = biological target: Tyrosine-protein kinase ABL2 (Homo sapiens) (UniProt P42684); settings: at 0.1 µM
# Sequence of Tyrosine-protein kinase ABL2 (Homo sapiens) (P42684 whole entry): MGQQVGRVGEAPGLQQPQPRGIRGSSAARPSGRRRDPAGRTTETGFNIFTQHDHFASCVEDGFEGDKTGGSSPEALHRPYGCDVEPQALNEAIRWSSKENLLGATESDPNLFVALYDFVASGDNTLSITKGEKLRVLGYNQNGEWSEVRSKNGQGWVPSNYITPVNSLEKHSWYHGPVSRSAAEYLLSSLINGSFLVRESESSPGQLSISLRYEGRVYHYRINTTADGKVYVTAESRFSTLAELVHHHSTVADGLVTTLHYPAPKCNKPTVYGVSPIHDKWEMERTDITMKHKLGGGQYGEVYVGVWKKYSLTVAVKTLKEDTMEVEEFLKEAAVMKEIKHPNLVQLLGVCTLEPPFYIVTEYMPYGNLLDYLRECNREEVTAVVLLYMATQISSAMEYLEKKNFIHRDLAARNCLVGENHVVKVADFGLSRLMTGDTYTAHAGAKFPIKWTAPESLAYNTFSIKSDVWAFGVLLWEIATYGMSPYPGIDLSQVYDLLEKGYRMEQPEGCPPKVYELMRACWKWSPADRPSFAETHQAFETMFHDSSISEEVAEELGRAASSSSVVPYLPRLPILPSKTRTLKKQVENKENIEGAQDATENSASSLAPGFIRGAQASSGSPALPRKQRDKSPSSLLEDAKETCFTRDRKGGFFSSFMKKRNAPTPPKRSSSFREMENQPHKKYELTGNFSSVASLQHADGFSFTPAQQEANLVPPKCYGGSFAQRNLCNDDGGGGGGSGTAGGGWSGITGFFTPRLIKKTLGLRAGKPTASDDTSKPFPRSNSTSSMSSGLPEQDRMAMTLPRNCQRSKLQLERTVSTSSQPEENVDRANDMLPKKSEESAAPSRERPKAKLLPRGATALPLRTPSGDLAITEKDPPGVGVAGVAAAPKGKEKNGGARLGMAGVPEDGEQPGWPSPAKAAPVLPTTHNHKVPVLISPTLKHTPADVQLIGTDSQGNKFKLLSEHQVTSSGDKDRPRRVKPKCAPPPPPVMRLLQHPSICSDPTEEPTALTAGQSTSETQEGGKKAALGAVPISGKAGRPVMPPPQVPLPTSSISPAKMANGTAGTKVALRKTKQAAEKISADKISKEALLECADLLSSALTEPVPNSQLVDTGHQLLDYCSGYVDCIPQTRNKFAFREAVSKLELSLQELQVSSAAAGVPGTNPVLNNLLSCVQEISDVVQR
# [19] = biological target: Tyrosine-protein kinase ABL2 (Homo sapiens) (UniProt P42684); settings: at 1 µM
# [20] = biological target: Tyrosine-protein kinase receptor UFO (Homo sapiens) (UniProt P30530); settings: at 0.1 µM;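 further: values are mean percent inhibition of AXL from the GSK PKIS screen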
# Sequence of Tyrosine-protein kinase receptor UFO (Homo sapiens) (P30530 whole entry): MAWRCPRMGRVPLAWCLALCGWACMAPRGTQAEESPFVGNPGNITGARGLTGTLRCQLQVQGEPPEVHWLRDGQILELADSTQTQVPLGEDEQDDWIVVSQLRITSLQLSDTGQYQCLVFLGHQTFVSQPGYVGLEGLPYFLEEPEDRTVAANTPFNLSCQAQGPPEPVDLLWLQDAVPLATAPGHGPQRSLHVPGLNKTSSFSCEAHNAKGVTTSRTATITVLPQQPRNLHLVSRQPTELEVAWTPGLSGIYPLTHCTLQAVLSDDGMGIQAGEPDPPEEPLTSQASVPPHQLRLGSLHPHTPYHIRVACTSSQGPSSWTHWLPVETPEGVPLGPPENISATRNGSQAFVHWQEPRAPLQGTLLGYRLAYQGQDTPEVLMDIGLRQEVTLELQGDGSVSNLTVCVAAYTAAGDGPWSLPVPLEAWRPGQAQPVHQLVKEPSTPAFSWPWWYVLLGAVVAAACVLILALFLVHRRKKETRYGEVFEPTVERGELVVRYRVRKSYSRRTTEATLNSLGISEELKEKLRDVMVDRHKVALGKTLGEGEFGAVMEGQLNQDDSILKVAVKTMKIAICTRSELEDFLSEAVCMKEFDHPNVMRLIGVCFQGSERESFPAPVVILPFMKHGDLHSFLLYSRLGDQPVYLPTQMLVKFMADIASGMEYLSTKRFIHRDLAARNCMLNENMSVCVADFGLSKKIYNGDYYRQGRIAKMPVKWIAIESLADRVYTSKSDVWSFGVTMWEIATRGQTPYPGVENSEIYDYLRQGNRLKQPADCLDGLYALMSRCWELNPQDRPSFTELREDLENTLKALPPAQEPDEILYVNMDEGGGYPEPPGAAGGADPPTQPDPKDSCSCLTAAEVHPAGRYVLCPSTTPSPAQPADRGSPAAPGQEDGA
# Sequence of Serine/threonine-protein kinase PAK 6 (Homo sapiens) (Q9NQU5 whole entry, looked up): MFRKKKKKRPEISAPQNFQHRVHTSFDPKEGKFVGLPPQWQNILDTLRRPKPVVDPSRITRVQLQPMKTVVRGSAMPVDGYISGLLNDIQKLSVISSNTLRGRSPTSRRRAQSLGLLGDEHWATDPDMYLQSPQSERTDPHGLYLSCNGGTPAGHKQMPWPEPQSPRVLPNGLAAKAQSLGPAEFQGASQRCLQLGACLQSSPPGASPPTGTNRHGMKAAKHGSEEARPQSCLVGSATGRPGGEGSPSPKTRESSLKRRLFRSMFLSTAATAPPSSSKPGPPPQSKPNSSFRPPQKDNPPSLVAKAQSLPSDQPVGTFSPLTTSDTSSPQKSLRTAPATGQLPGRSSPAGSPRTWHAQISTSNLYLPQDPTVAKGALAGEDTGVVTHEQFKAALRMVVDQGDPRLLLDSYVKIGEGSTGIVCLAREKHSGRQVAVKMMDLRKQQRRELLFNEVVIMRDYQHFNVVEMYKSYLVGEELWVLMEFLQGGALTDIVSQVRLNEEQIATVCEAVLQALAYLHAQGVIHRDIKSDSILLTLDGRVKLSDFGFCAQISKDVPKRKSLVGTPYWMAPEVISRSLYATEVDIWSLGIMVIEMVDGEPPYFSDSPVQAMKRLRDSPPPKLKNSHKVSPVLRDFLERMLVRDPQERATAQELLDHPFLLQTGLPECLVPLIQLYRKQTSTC
Compound,inhibition [1] [%],inhibition [2] [%],inhibition [3] [%],inhibition [4] [%],inhibition [5] [%],inhibition [6] [%],inhibition [7] [%],inhibition [8] [%],inhibition [9] [%],inhibition [10] [%],inhibition [11] [%],inhibition [12] [%],inhibition [13] [%],inhibition [14] [%],inhibition [15] [%],inhibition [16] [%],inhibition [17] [%],inhibition [18] [%],inhibition [19] [%],inhibition [20] [%]
CCn1c(-c2nonc2N)nc2c(N3CCCC3)nccc21,0.23,-0.9,-0.63,0.1,-1.53,1.28,-0.55,1.69,-0.47,-0.16,0.72,-1.15,2.07,-1.74,0.66,-1.38,-2.28,0.18,7.36,0.14
CCc1cccc(NC(=O)Nc2ccc(Oc3ccc4nc(NC(=O)OC)[nH]c4c3)cc2)c1,1.29,6.09,14.3,34,51.8,48.6,57.9,48.4,60.8,40.6,51.3,18.3,26.6,7.41,23.8,1.34,3.68,14.8,44.8,9.63
COc1cccc(-n2ncc3c(N/N=C/c4cccc(F)c4)ncnc32)c1,-4.69,40.5,84.1,51,87.6,52.3,88,60.9,90.3,10.8,51.8,57.7,89.2,12,69.3,-1.54,-1.21,3.52,52.4,-2.89
Cc1cccc(-c2n[nH]cc2-c2ccc3ncccc3n2)n1,-8.92,4.1,29.4,5.48,35.5,2.99,35.3,3.21,29.6,-0.61,2.07,3.03,25.9,5.29,37.2,2.05,0.57,3.75,8,-0.81
COc1ccc(-c2nn3ncccc3c2-c2ccnc(Nc3ccc(Cl)c(C(F)(F)F)c3)n2)cc1,-4.72,0.96,5.54,0.79,8.65,2.03,26.5,4.06,18.9,1.74,4.57,2.03,6.35,2.26,10.3,1.83,2.05,2.64,9.44,-2.69
O=C1NC(=O)C(c2ccccc2Cl)=C1Nc1cccc(O)c1,11.2,1.22,1.02,3.02,1.17,-0.23,2.78,2.48,1.91,3.52,6.08,3.51,3.33,4.23,9.09,2.43,4.74,4.43,1.33,-5.88
O=C1Nc2ccc(C(=O)c3ccco3)cc2C1=Cc1cc(Cl)c(O)c(Cl)c1,0.19,3.7,15.1,3.27,13.7,3.29,12.9,5.53,17.7,3.59,8.5,5.68,17.9,4.71,21.5,3.92,20.8,5.9,15.3,-4.61
O=C1NC(=O)C(N2CCc3ccccc32)=C1c1ccc(Cl)cc1,-5.45,4.83,4.21,6.7,2.97,3.31,3.23,6.26,3.84,2.02,1.87,6.01,5.27,4.41,7.9,3.63,4.31,4.83,8.28,-4.63
CC1=C(C(=O)Nc2ccc3[nH]ncc3c2)C(c2ccc3ccccc3c2)CC(=O)N1 (centres undefined),-2.6,2.56,3.94,3.48,12.3,3.47,14.9,3.89,17.1,5.08,22.1,4,5.47,2.85,7.38,2.78,7.11,3.07,8.71,-2.62
COc1ccccc1Nc1ncc(-c2ccccc2)o1,-9.8,3.77,8,6.53,15.2,2.78,10.8,5.47,9.74,2.77,5.84,4.71,13.7,8.63,14.1,4.54,9.47,7.08,11.2,-6.45
COC(=O)Nc1nc2cc(Oc3ccc(NC(=O)Nc4cccc(C(=O)O)c4)cc3)ccc2[nH]1,4.26,-4.91,3.52,0.4,9.38,3.52,19.9,1.92,14.4,2.13,15.4,5.1,7.71,-2.66,6.45,-3.78,-1.37,-0.6,3.96,-0.47
CC1=C(C(=O)Nc2ccc3[nH]ncc3c2)C(c2ccc(Cl)c(Cl)c2)CC(=O)N1 (centres undefined),2.05,1.47,-1.52,1.38,0.16,1.24,1.38,3.45,3.33,1.44,2.96,2.96,0.52,2.43,7.38,0.6,3.88,2.19,3.97,-2.18
Fc1cccc(COc2ccc(Nc3ncnc4cc(-c5ccc[nH]5)sc34)cc2Cl)c1,–,1.82,7.42,3.38,5.8,0.9,5.26,2.05,6.45,0.63,5.41,3.92,8.02,0.53,10.7,-2.31,2.96,3.02,9.41,-2.49
NC(=O)c1ccc(-c2nc(-c3ccccn3)c(-c3ccc4c(c3)OCO4)[nH]2)cc1,-5.81,3.49,4.45,1.34,6.63,0.6,3.86,0.7,3.91,1.95,2.56,1.74,2.37,1.82,6.95,1.12,2.39,1.95,6.03,-3.37
Nc1nc(-c2ccc3c(c2)C(=Cc2cc(Br)c(O)c(Br)c2)C(=O)N3)cs1,–,-0.02,6.46,0.77,4.36,-0.05,4.99,2.23,6.93,-0.15,1.95,-2.03,7.8,0.56,12.7,-1.31,1.3,0.45,9.86,0.81
CS(=O)(=O)CCNCc1ccc(-c2ccc3ncnc(Nc4ccc(OCc5ccccc5)c(Cl)c4)c3c2)o1,–,1.33,0.95,0.8,3.2,1.7,2.85,1.92,3.15,1.4,2.14,0.5,1.92,0.58,3.7,1.08,4.89,0.92,5.67,0.79
Cc1ccc(C(=O)NC2CCCCC2)cc1-c1ccc(C(=O)NCC2CC2)cc1,-8.15,0.94,-0.03,4.41,0.31,3.58,2.26,3.13,2.92,1.36,-0.78,1.39,2.22,4.64,6.52,2.91,4.07,4.04,8.56,0.41
Nc1nc(-c2ccccn2)c(-c2ccc3ncccc3n2)s1,-5.19,2.57,3.81,3.89,4.78,-0.12,3.17,2.96,3.86,1.93,3.65,3.71,3.66,5.61,12.5,1.41,4.86,3.71,8.87,-2.51
CS(=O)(=O)CCNCc1nc(-c2ccc3ncnc(Nc4ccc(F)c(Cl)c4)c3c2)cs1,0.67,2.57,10.6,5.57,16.2,0.97,12.9,3.6,16,1.06,6.43,1.82,18.3,3.89,18.2,0.89,3.6,4.58,9.66,0.38
Cn1cc(C=C2C(=O)Nc3cccnc32)c2ccccc21,0.69,5.17,28.1,7.05,37.5,3.06,35.9,6.07,33.2,8.02,43.9,10.6,48.7,7.81,44.7,5.12,9.81,3.71,20.9,-2.84
COc1ccc(-c2ccncc2)cc1C(N)=O,–,2.26,3.56,4.08,3.48,-0.68,-0.45,3.19,2.33,2.27,2.08,4.84,2.94,4.11,5.76,3.85,6.43,3.92,4.08,-7.91
COc1ccc(COc2ccc(Cc3cnc(N)nc3N)cc2OC)cc1,-2.29,1.25,–,0.76,-1.33,3.17,-0.65,2.23,-0.16,-0.36,-2.04,3.15,0.75,3.16,7.34,-0.54,0.01,3.27,5.98,4.25
CCn1c(-c2nonc2N)nc2cncc(C(=O)N3CCNCC3)c21,0.53,-1.75,4.64,4.85,4.82,-1.66,-0.43,3.41,4.95,1.64,1.77,2.95,5.17,3.16,3.28,3.59,5.18,1.81,4.42,-7.98
Nc1ncnc2occ(-c3ccc(NC(=O)Nc4cc(C(F)(F)F)cc(C(F)(F)F)c4)cc3)c12,7.94,3.79,25.5,18.5,68.1,48.5,80.9,45,75.5,42.5,83.3,9.88,42.3,3.94,43.5,2.49,10.8,6.22,48.9,-0.91
Cc1nn(C)c2cc(N(C)c3ccnc(Nc4cccc(S(N)(=O)=O)c4)n3)ccc12,-9.82,27.9,73.7,58.2,90,58.2,90.2,45.7,85.4,20.3,68.1,45.3,84.5,28.3,74.9,3.45,19.2,30.2,74.4,-2.86
O=C(Nc1n[nH]c2nc(-c3ccco3)c(Br)cc12)C1CC1,0.72,3.52,8.63,5.52,26.4,4.18,29.8,8.1,32.3,3.13,26.6,3,11.5,5.46,24.1,1.26,4.4,3.57,18.4,-6.59
CS(=O)(=O)CCNCc1ccc(-c2ccc3ncnc(Nc4ccc(OCc5cccc(F)c5)c(C(F)(F)F)c4)c3c2)o1,–,4.46,3.49,4.63,3.75,4.03,1.37,4.26,2.45,1.73,4.21,4.9,2.89,2.03,2.75,1.6,2.6,4.19,4.05,-5.05
